About 7,900 targets were measured; listed, in parts, are those with a hit and a random draw of the rest. About 0.6% of all pairs of compound and target were hits.
Columns and labels:
Test in all cases: log2 fold change, soluble protein after heating vs DMSO (PISA); higher = thermal stabilisation; K562 cells, 10 uM, 30 min; active = over 0.2 and 3.5 SD of the protein, either way, in both replicates (recomputed)
IRAK-1-4 Inhibitor I = compound: C1COCCN1CCN2C3=CC=CC=C3N=C2NC(=O)C4=CC(=CC=C4)[N+](=O)[O-] [IRAK-1-4 Inhibitor I]
Summary of the method: (§1)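 Soluble protein was quantified by TMTpro 16plex LC-MS/MS after channel sums were equalised. It was obtained as the supernatant after 21,000xg for 90 min from pooled aliquots of K562 cells (2×10^6 cells/mL, 10 μM compound, 30 min) heated for 3 min across 48°C-58°C and extracted in PBS with 0.5% NP-40 at 4°C. Thermal stability values are relative to control samples and come from duplicates. They are given as log2 fold changes.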

ibrutinib = compound: C=CC(=O)N1CCC[C@@H](n2nc(-c3ccc(Oc4ccccc4)cc3)c3c(N)ncnc32)C1 [ibrutinib]
Summary of the method: as §1

[1] = compound: CC(=O)c1cnc2ccc(-c3cc(Cl)c(O)c(Cl)c3)nc2c1N[C@H]1CC[C@H](CN(C)C)CC1
Summary of the method: as §1

ralimetinib = compound: CC(C)(C)Cn1c(N)nc2ccc(-c3[nH]c(C(C)(C)C)nc3-c3ccc(F)cc3)nc21 [ralimetinib]
Summary of the method: as §1

[2] = compound: CC(C)(O)CC(=O)NCCn1ccc2ncnc(Nc3ccc(Oc4cccc(C(F)(F)F)c4)c(Cl)c3)c21
Summary of the method: as §1

[3] = compound: CC(C)C1=C2N=C(C=C(N2N=C1)NCC3=CC=CC=C3)NCCCCCCN
Summary of the method: as §1

[4] = compound: CC(C)C[C@@H](C=O)NC(=O)[C@H](CC(C)C)NC(=O)[C@H](CC(C)C)NC(=O)OCc1ccccc1
Summary of the method: as §1

pinometostat = compound: CC(C)N(C[C@H]1O[C@@H](n2cnc3c(N)ncnc32)[C@H](O)[C@@H]1O)[C@H]1C[C@@H](CCc2nc3cc(C(C)(C)C)ccc3[nH]2)C1 [pinometostat]
Summary of the method: as §1

[5] = compound: CC1=C(C(CC(=O)N1)C2=CC=C(C=C2)C(F)(F)F)C(=O)NC3=C(C=C4C(=C3)C=NN4)F
Summary of the method: as §1

[6] = compound: CC1=C(C2=C(C=C1)C(=O)C3=CC=CC=C3N2CCCN)C
Summary of the method: as §1

[7] = compound: CC1=C(C=C(C=C1)NC(=O)C2=CC(=CC=C2)C(C)(C)C#N)NC3=CC4=C(C=C3)N=CN(C4=O)C
Summary of the method: as §1

[8] = compound: CC1=C(C=C(C=C1)NC(=O)C2=CC(=CC=C2)N(C)C)NC(=O)C3=CC=C(C=C3)O
Summary of the method: as §1

[9] = compound: CC1=CC=C(C=C1)SC2=C3C=C(SC3=CN=C2)C(=O)N
Summary of the method: as §1

[10] = compound: CC1=NC(=CC=C1)C2=C(N=C(N2)C(C)(C)C)C3=CC4=NC=CN=C4C=C3
Summary of the method: as §1

Nexturastat A = compound: CCCCN(Cc1ccc(C(=O)NO)cc1)C(=O)Nc1ccccc1 [Nexturastat A]
Summary of the method: as §1

vemurafenib = compound: CCCS(=O)(=O)Nc1ccc(F)c(C(=O)c2c[nH]c3ncc(-c4ccc(Cl)cc4)cc23)c1F [vemurafenib]
Summary of the method: as §1

[11] = compound: CCCS(=O)(=O)Nc1ccc(F)c(C(=O)c2c[nH]c3ncc(Cl)cc23)c1F
Summary of the method: as §1

[12] = compound: CCCc1cc(C)[nH]c(=O)c1CNC(=O)c1cc(-c2ccnc(N3CCN(C)CC3)c2)cc2c1cnn2C(C)C
Summary of the method: as §1

givinostat = compound: CCN(CC)Cc1ccc2cc(COC(=O)Nc3ccc(C(=O)NO)cc3)ccc2c1 [givinostat]
Summary of the method: as §1

barasertib = compound: CCN(CCCOc1ccc2c(Nc3cc(CC(=O)Nc4cccc(F)c4)[nH]n3)ncnc2c1)CCOP(=O)(O)O [barasertib]
Summary of the method: as §1

Measured: log2 fold change

FAM114A2 (UniProt Q9NRY5)
Chain of UniProt Q9NRY5 (Q9NRY5 whole entry, looked up): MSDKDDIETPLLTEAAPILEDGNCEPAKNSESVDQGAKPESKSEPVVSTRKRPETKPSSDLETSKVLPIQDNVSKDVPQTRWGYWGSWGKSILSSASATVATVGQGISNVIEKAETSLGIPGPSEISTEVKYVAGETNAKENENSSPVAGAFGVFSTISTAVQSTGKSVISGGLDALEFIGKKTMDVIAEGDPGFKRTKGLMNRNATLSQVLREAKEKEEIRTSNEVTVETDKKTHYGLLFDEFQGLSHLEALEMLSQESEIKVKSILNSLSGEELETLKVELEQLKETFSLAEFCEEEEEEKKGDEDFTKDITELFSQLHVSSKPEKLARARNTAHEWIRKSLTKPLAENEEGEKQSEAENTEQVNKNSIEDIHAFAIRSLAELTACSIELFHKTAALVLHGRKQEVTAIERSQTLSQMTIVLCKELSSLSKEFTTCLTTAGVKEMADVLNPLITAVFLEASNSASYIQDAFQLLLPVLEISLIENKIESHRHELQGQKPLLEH
inactive: IRAK-1-4 Inhibitor I 0.038 | ibrutinib -0.03 | [1] 0.013 | ralimetinib -0.017 | [2] -0.135 | [3] -0.201 | [4] 0.004 | pinometostat 0.005 | [5] -0.01 | [6] -0.059 | [7] 0.007 | [8] 0.03 | [9] 0.038 | [10] 0.022 | Nexturastat A -0.053 | vemurafenib 0.001 | [11] 0.061 | [12] -0.058 | givinostat -0.017 | barasertib 0.01

EIF2AK1 (UniProt Q9BQI3)
inactive: IRAK-1-4 Inhibitor I -0.016 | ibrutinib 0.018 | [1] 0.035 | ralimetinib -0.011 | [2] 0.056 | [3] 0.023 | pinometostat 0.031 | [6] -0.114 | [7] -0.027 | [8] -0.007 | [9] 0.079 | [10] -0.019 | Nexturastat A -0.087 | vemurafenib 0.005 | [11] 0.044 | [12] 0.179 | givinostat -0.051 | barasertib -0.017
active: [4] 0.279

DOLPP1 (UniProt Q86YN1)
inactive: IRAK-1-4 Inhibitor I 0.008 | ibrutinib -0.017 | [1] -0.19 | ralimetinib -0.128 | [3] -0.045 | [4] -0.154 | pinometostat -0.056 | [5] 0.016 | [6] 0.036 | [8] 0.012 | [9] -0.094 | [10] 0.026 | vemurafenib -0.057 | [11] -0.042 | [12] -0.018 | givinostat -0.027 | barasertib 0.057

EIF2AK3 (UniProt Q9NZJ5)
Chain of UniProt Q9NZJ5 (Q9NZJ5 whole entry, looked up): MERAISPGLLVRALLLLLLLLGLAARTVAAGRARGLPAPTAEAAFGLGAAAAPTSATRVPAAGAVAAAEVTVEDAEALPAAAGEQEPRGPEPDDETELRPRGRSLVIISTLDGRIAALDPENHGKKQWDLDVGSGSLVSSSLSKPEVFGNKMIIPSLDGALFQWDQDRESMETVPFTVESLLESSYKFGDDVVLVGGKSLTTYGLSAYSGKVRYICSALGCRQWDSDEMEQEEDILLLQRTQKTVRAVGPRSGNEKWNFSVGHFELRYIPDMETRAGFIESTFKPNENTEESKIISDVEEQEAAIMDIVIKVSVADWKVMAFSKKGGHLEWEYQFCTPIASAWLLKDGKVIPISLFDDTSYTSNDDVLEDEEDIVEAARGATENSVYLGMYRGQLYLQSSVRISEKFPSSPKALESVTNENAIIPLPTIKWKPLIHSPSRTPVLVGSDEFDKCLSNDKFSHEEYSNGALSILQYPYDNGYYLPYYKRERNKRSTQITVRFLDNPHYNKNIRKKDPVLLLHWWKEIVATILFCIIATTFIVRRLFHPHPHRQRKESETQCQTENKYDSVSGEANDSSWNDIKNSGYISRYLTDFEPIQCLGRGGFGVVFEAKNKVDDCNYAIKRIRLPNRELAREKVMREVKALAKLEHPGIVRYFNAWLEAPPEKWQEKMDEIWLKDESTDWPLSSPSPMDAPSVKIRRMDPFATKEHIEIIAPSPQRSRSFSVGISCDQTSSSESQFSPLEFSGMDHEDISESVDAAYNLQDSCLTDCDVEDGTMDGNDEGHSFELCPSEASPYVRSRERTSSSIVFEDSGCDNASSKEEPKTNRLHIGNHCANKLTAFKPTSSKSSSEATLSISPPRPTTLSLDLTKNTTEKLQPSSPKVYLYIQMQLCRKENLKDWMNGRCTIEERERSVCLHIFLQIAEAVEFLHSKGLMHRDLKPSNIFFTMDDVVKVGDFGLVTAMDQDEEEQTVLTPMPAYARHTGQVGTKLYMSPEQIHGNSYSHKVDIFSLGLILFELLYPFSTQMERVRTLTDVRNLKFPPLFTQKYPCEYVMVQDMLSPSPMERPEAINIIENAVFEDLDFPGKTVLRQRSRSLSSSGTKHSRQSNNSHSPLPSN
inactive: IRAK-1-4 Inhibitor I -0.136 | ibrutinib 0.13 | [1] -0.369 | [2] -0.322 | [3] 0.011 | pinometostat -0.048 | [5] -0.106 | [6] 0.032 | [9] 0.036 | [10] -0.043 | Nexturastat A -0.595 | [11] -0.161 | [12] 0.244 | givinostat 0.027 | barasertib 0.151

DNAL1 (UniProt Q4LDG9)
inactive: IRAK-1-4 Inhibitor I 0.012 | ibrutinib -0.082 | [1] 0.042 | ralimetinib 0.042 | [2] 0.183 | [4] 0.007 | pinometostat 0.093 | [8] 0.049 | [10] 0.069 | Nexturastat A -0.135 | vemurafenib 0.013 | barasertib 0.012

FAM122A (UniProt Q96E09)
inactive: IRAK-1-4 Inhibitor I 0.002 | ibrutinib 0.016 | [1] -0.015 | ralimetinib -0.053 | [2] 0.105 | [3] 0.066 | [4] 0.016 | pinometostat -0.008 | [5] 0.007 | [6] -0.117 | [7] -0.01 | [8] -0.005 | [9] 0.045 | [10] -0.006 | Nexturastat A 0.107 | vemurafenib -0.017 | [11] 0.095 | [12] 0.026 | givinostat 0.064 | barasertib -0.016

DOCK8 (UniProt Q8NF50)
inactive: IRAK-1-4 Inhibitor I 0.047 | ibrutinib 0.015 | [1] 0.029 | ralimetinib 0.105 | [2] -0.198 | [3] 0.152 | [4] 0.274 | pinometostat 0.059 | [5] 0.064 | [6] -0.121 | [7] -0.094 | [8] -0.051 | [10] -0.086 | Nexturastat A 0.468 | vemurafenib 0.134 | [12] 0.093 | givinostat 0.245 | barasertib 0.055

DNM2 isoform 4 (UniProt P50570)
Chain of UniProt P50570 (P50570 whole entry, looked up): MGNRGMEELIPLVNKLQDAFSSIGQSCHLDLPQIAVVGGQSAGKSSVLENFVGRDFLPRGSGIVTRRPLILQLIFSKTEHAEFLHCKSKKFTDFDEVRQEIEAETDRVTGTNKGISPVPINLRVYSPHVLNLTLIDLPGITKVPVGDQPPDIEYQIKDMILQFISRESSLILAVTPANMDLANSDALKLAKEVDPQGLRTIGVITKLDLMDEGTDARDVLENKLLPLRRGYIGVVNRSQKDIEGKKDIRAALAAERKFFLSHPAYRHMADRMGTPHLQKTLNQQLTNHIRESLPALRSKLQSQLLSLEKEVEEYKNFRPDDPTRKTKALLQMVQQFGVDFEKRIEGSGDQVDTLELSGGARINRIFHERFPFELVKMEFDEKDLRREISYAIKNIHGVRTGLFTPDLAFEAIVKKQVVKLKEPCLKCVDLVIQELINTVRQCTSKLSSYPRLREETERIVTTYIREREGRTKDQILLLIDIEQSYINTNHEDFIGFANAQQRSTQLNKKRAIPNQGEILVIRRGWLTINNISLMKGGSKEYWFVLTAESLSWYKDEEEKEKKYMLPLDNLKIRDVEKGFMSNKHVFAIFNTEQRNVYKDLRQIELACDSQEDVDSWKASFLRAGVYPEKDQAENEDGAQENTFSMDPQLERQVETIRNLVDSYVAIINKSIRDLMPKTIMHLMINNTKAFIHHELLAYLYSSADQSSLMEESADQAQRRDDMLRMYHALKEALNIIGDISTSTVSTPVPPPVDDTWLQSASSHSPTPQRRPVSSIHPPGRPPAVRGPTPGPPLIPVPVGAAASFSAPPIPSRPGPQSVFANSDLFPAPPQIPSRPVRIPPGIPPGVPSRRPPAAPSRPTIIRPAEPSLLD
inactive: IRAK-1-4 Inhibitor I 0.019 | ibrutinib -0.074 | ralimetinib 0.005 | [2] -0.101 | [3] -0.047 | [4] -0.04 | pinometostat -0.063 | [5] 0.007 | [7] 0.062 | [8] -0.001 | [10] 0.23 | Nexturastat A 0.089 | [12] -0.032 | givinostat 0.159 | barasertib 0.013

ERLIN2 (UniProt O94905)
Chain of UniProt O94905 (O94905 whole entry, looked up): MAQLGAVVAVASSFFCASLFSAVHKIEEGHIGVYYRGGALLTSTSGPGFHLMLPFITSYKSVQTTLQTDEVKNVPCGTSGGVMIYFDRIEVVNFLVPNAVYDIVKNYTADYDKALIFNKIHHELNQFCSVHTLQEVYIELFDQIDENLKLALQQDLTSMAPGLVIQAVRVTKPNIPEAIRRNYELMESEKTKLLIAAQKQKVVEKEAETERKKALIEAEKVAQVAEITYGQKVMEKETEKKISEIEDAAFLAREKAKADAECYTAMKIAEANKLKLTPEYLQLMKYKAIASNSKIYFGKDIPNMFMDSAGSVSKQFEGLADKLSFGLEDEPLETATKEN
active: [3] -0.296
inactive: IRAK-1-4 Inhibitor I -0.089 | ibrutinib 0.001 | [1] 0.058 | ralimetinib 0.004 | [2] 0 | [4] 0.035 | pinometostat 0.093 | [5] 0.021 | [6] 0.013 | [7] -0.045 | [8] -0.024 | [9] 0.009 | [10] -0.037 | Nexturastat A 0.104 | vemurafenib -0.062 | [11] 0.008 | [12] 0.12 | givinostat 0.038 | barasertib -0.003

FAM118A (UniProt Q9NWS6)
inactive: IRAK-1-4 Inhibitor I -0.009 | ibrutinib 0.045 | [1] -0.212 | ralimetinib -0.21 | [2] -0.207 | [4] -0.125 | pinometostat -0.054 | [5] -0.006 | [6] 0.014 | [7] 0.057 | [8] 0.086 | [9] 0.101 | [10] -0.163 | Nexturastat A -0.031 | vemurafenib 0.182 | [11] 0.114 | [12] -0.016 | barasertib 0.112

DCAF13 (UniProt Q9NV06)
inactive: IRAK-1-4 Inhibitor I -0.079 | ibrutinib 0.019 | [1] 0.101 | ralimetinib 0.077 | [2] 0.032 | [3] -0.078 | [4] 0.165 | pinometostat 0.263 | [5] 0.037 | [6] -0.33 | [7] -0.038 | [8] 0.007 | [9] -0.123 | [10] -0.067 | Nexturastat A 0.205 | vemurafenib -0.117 | [11] -0.062 | [12] 0.089 | givinostat 0.017 | barasertib -0.084

DNAJC24 (UniProt Q6P3W2)
Chain of UniProt Q6P3W2 (Q6P3W2 whole entry, looked up): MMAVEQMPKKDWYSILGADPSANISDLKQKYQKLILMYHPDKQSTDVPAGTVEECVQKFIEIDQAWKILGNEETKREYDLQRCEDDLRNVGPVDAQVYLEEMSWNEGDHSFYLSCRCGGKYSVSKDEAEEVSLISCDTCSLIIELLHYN
inactive: IRAK-1-4 Inhibitor I -0.035 | ibrutinib 0.011 | ralimetinib 0.058 | [2] 0.026 | [3] -0.037 | [4] 0.058 | pinometostat -0.019 | [5] 0.062 | [6] -0.023 | [7] -0.024 | [8] 0.368 | [9] 0.104 | [10] 0.008 | Nexturastat A -0.208 | vemurafenib 0.008 | [11] -0.034 | [12] 0.027 | givinostat 0.07 | barasertib 0.008

EIF4G3 isoform 3 (UniProt O43432)
Chain of UniProt O43432 (O43432 whole entry, looked up): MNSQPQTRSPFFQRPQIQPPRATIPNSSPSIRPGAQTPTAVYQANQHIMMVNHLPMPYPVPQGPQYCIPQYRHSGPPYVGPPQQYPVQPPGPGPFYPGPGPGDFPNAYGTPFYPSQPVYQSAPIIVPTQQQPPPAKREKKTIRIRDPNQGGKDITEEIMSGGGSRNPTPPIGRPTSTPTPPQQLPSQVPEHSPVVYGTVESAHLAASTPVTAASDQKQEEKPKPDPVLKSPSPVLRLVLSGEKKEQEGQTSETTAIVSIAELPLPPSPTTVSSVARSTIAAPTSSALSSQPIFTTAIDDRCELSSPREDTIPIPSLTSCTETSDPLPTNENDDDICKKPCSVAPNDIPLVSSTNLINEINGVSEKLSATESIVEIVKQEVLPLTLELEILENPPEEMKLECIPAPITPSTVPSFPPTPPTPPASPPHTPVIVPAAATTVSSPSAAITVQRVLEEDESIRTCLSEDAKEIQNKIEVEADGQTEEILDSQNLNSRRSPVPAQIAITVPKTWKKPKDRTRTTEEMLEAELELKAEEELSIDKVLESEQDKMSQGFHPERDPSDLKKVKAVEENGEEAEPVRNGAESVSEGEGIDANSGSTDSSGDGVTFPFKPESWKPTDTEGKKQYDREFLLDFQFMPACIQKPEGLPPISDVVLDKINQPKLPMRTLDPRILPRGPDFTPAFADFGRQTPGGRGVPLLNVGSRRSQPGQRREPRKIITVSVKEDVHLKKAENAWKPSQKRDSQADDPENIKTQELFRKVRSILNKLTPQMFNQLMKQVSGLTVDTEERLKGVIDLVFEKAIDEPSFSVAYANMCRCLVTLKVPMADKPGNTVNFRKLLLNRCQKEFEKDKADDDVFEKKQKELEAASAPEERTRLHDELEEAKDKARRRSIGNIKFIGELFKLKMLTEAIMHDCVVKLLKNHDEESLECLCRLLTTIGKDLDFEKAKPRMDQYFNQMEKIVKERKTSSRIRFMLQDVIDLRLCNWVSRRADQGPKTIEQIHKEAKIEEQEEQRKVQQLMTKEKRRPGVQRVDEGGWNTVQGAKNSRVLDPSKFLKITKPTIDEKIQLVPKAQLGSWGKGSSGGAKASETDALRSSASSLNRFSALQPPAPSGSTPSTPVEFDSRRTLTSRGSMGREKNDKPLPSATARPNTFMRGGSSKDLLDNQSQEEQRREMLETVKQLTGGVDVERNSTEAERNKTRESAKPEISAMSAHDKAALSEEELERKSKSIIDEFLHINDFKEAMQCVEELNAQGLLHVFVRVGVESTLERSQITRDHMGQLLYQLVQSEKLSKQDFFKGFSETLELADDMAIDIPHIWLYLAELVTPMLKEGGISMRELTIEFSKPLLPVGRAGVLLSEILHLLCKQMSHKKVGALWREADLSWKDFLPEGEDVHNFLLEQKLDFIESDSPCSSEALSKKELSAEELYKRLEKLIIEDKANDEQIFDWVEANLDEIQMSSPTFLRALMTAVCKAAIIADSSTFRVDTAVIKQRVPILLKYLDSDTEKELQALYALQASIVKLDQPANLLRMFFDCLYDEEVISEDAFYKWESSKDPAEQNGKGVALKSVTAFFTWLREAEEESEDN
inactive: IRAK-1-4 Inhibitor I 0.012 | ibrutinib 0 | [1] -0.074 | ralimetinib -0.003 | [3] -0.079 | [4] 0.017 | pinometostat 0.079 | [5] -0.227 | [6] 0.03 | [7] -0.024 | [8] 0.01 | [9] 0 | [10] -0.015 | vemurafenib 0.047 | [11] 0.002 | [12] 0.067 | givinostat 0.08 | barasertib 0.059

DNAAF2 (UniProt Q9NVR5)
inactive: IRAK-1-4 Inhibitor I -0.02 | ibrutinib -0.023 | [1] 0.014 | ralimetinib 0.022 | [2] 0.013 | [3] -0.025 | [4] -0.054 | pinometostat -0.023 | [5] 0 | [6] -0.013 | [7] -0.037 | [8] -0.043 | [9] -0.046 | [10] -0.038 | Nexturastat A -0.034 | vemurafenib 0.043 | [11] -0.038 | [12] -0.065 | givinostat 0 | barasertib -0.009

DUS2 (UniProt Q9NX74)
Chain of UniProt Q9NX74 (Q9NX74 whole entry, looked up): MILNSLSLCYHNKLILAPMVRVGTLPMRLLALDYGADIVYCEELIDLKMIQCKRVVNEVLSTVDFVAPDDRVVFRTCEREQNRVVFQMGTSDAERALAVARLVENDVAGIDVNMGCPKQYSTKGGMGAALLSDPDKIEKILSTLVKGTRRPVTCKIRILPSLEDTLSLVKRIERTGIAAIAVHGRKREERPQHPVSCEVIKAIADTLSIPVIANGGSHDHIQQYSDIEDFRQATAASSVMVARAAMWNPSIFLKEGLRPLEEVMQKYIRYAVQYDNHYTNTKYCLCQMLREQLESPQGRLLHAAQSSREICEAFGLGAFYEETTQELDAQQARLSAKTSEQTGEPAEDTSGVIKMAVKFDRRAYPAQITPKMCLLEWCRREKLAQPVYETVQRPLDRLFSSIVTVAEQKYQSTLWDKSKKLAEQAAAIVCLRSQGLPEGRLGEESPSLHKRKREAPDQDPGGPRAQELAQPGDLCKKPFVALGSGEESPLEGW
inactive: IRAK-1-4 Inhibitor I 0.014 | ibrutinib 0.041 | [1] -0.063 | ralimetinib 0.033 | [2] -0.161 | [3] 0.043 | [4] 0.044 | pinometostat -0.001 | [5] 0.035 | [6] -0.1 | [7] -0.028 | [8] -0.022 | [9] -0.022 | [10] 0.04 | Nexturastat A -0.015 | vemurafenib -0.004 | [11] 0.099 | [12] 0.039 | givinostat 0.062 | barasertib -0.062

DAXX (UniProt Q9UER7)
inactive: IRAK-1-4 Inhibitor I 0.13 | ibrutinib 0.091 | [1] 0.008 | ralimetinib 0.218 | [3] 0.243 | [4] 0.088 | pinometostat -0.049 | [5] 0.078 | [6] 0.078 | [7] 0.019 | [8] -0.02 | [9] 0.031 | [10] -0.165 | vemurafenib -0.058 | [11] 0.031 | givinostat 0.352 | barasertib -0.025

DPYSL2 (UniProt Q16555)
inactive: IRAK-1-4 Inhibitor I -0.003 | ibrutinib 0.092 | [1] 0.024 | [2] 0.092 | [3] 0.066 | pinometostat 0.009 | [5] -0.007 | [6] 0.01 | [7] -0.056 | [9] 0.03 | [10] 0.033 | Nexturastat A -0.176 | vemurafenib -0.056 | [11] -0.002 | [12] -0.065 | givinostat 0.03 | barasertib 0

DDOST (UniProt P39656)
inactive: IRAK-1-4 Inhibitor I -0.038 | ibrutinib -0.027 | [1] 0.057 | ralimetinib 0.156 | [2] 0.015 | [3] -0.081 | [4] -0.036 | pinometostat 0.015 | [5] 0.024 | [6] -0.041 | [7] 0.03 | [8] -0.013 | [9] -0.031 | [10] 0.016 | Nexturastat A -0.01 | vemurafenib 0.003 | [11] -0.006 | [12] -0.001 | givinostat 0.006 | barasertib 0.008
